# The list is not random: actives were taken first. Their share in the collection is about 11%.
# NS1 function inh – qHTS Assay for Inhibitors of Influenza NS1 Protein Function; Potency, µM (doses to about 46.1 µM), for inactives: at the highest dose activity, positive = more growth; hit rate 0.4% among 270,000; AID 2326, 2010; calls by dose curve; note: potency is the fitted concentration of half-maximal effect; actives are rising curves; nearly all actives have a fitted effect of over 50% in size
#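 Read-out: OD600 growth recovery of NS1-expressing budding yeast. Cells grown overnight at 30C in -URA glucose medium, washed, resuspended and diluted 1:100 in 2% galactose assay medium, pH 6.0. Same strain lacking NS1 served as positive control.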
# Sm TGR inh – qHTS Assay for the Inhibitors of Schistosoma Mansoni Peroxiredoxins. purified TGR, DTNB reduction, TNB absorbance 405 nm. AID 485364, 2010. hit rate 3% among 360,000. Potency, µM (top dose mostly 114 µM), for inactives: at the top dose activity change, negative = inhibition, hits mostly inhibitors; note: potency is the fitted concentration of half-maximal effect; % is set by controls: 0 for no effect and ±100 for the full control effect; nearly all actives have a fitted effect of over 60% in size
#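 First, TGR (20 nM dispensed) and NADPH were mixed with compound. Second, a 15 min room-temperature incubation followed. Third, further NADPH and then DTNB were added to start the reaction. Finally, TNB absorbance was monitored kinetically.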
# Pf growth 96h – Primary qHTS for delayed death inhibitors of the malarial parasite plastid, 96 hour incubation. P. falciparum luciferase reporter growth, 96 h. Potency, µM (titrated, usually from 28.7 µM), without a hit: top-dose activity change, negative = inhibition, usual class: inhibitors. hit rate 6.9% among 320,000; note: potency is the fitted concentration of half-maximal effect; % is set by controls: 0 for no effect and ±100 for the full control effect
#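 Plates of compound plus infected erythrocytes (2% hematocrit, 0.05% parasitemia final) incubate 96 hours, 37 C, 5% CO2. Detection reagent added; reduced luminescence from the parasites' luciferase reporter flags inhibition.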
# AMA1 RON2 block – qHTS for Inhibitors of AMA1-RON; Towards Development of Antimalarial Drug Lead: Primary Screen | Plasmodium falciparum AMA1 (3D7) - RON2 peptide interaction | AlphaScreen AMA1-biotinylated RON2 peptide binding | Potency, µM (titrated, usually from 58.2 µM), for inactives: top-dose activity change, negative = inhibition, hits mostly inhibitors | hit rate 0.2% among 360,000;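 note: potency is the fitted concentration of half-maximal effect; 0% = vehicle wells and -100% = peptide control; nearly all actives have a fitted effect of over 45% in size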
#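 AMA1 (3D7) with his tag at 25 nM final met compounds first, then biotinylated RON2 peptide at 25 nM; detection used donor plus acceptor beads, 10 µg/mL apiece, read by AlphaScreen after 30 min at room temperature.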
# Pf growth 48h – Primary qHTS for delayed death inhibitors of the malarial parasite plastid, 48 hour incubation; P. falciparum luciferase growth in erythrocytes, 48 h; Potency, µM (series often up to 28.7 µM), for the others: at the top dose activity change, negative = inhibition, actives largely listed as inhibitors; hit rate 5.9% among 310,000; AID 504832, 2011; note: potency is the fitted concentration of half-maximal effect; % is set by controls: 0 for no effect and ±100 for the full control effect
#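 Read-out is firefly luciferase luminescence from an integrated reporter in P. falciparum, so falling signal marks reduced parasite growth. Infected erythrocytes were at 2% hematocrit and 0.1% parasitemia (final) in Albumax-supplemented RPMI 1640.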
# Flu NS1 inh – Assay for Inhibitors of Influenza NS1 Protein Function: Hit Validation; shares compounds with NS1 function inh; influenza NS1 function cell assay, 15-point titration; activity change, negative = inhibition, % at 32.9 µM; 1,400 tested, under 10 active; calls by dose curve; note: 0% is about no effect
# Flu PR8 replic – Assay for Inhibitors of Influenza NS1 Protein Function: Influenza virus replication assay in MDCK cells infected with virus A/PR/8/34; shares compounds with NS1 function inh; MDCK infected influenza A/PR/8/34, virus titer TCID50; hits give low values; virus titer (log TCID50), log10 TCID50 at 5 µM; hit rate 30% among 95; AID 504647, 2011; call rule not given here
# * = called active by the depositor; ? = inconclusive; . = not tested or not shown; [ ] = dose if it differs, or a comment. Unless noted, calls come from the whole dose curve; as a rule, active = well fitted curve in the direction sought with a large enough effect; inconclusive = small, poorly fitted or top-dose-only effect, or another doubt; inactive = no such curve, though single readings can be large; an effect the other way counts as inactive or inconclusive.
SMILES,NS1 function inh,Sm TGR inh,Pf growth 96h,AMA1 RON2 block,Pf growth 48h,Flu NS1 inh,others
O=C(CN1CCCCCC1=O)OCc1ncc(-c2ccccc2)o1,0.45µM*,-2%,6%,-8%,13%,0,Flu PR8 replic=8.5
COc1ccc(-c2oc(NC(C)=O)c(C#N)c2-c2ccc(OC)cc2)cc1,5%,-33%,?,?,.,.,
C/C=C\C=C/C(=O)Nc1cccc(C2=NOC3(C2)C[C@@H](C(N)=O)N(C(=O)c2ccccc2)C3)c1 (stereo not given in full),1µM*,3.2µM*,?,.,51%,-11,
C=CCNC(=O)C1CC(=O)N(c2ccc(OCC(=O)Nc3c(C)cccc3C)cc2)C1 (stereo not given),?,0%,16%,8%,9%,-17,
CN1CCN(C2=Nc3ccccc3Oc3ccc(Cl)cc32)CC1,?,-9%,-44%,-17%,?,-21,Flu PR8 replic=7.3*
CCC(Cc1ccccc1)NS(=O)(=O)c1c(C)nc2scc(C)n2c1=O (stereo not given),4%,3%,16%,-1%,-3%,.,
Cc1ccc2nc(/C(C#N)=C\c3cc(O)ccc3[N+](=O)[O-])[nH]c2c1,4%,13%,33%[5.75 µM],21%,9%,.,
COc1ccc(NC(=O)c2c(Nc3ccccc3)sc(C(=O)c3ccc(F)cc3)c2N)cc1,-2%,-11%,.,-15%,?,.,
CC(C)(C)SCCNC(=O)c1ccc(Cl)c(S(=O)(=O)N2CCOCC2)c1,.,.,.,42%,.,.,
CCc1nnc(NS(=O)(=O)c2ccc(NC(=O)c3cc(Cl)ccc3[N+](=O)[O-])cc2)s1,11µM*,-8%,0%,9%,18%,29,Flu PR8 replic=8.3
Cc1ccccc1C(=O)N1CCc2cc(-c3nc(NC(=O)Cc4ccc5c(c4)OCO5)sc3C)ccc21,?,0%,54%,-8%,?,1,
Cc1ccc(NC(=O)CCOc2ccccc2C)cc1C,-39%,12%,4%,14%,28%,.,
COc1ccc2c(c1)c(CC(=O)Nc1cc(C)ccc1C)c(C)n2C(=O)c1ccc(Cl)cc1,?,-1%,12µM*,-16%,?,-6,
O=c1cc(O)n(-c2ccccc2F)c(=S)[nH]1,3.2µM*,?,.,13%,17%,21,
COc1cc(C(=O)NCCc2ccc(S(N)(=O)=O)cc2)cc(OC)c1OC,?,-7%,-13%,-4%,15%,1,
O=C(c1ccc(C(F)(F)F)cc1)N1CCC(=O)N(C(COCc2ccc(C(F)(F)F)cc2)Cc2ccccc2)CC1 (stereo not given),?,-3%,9.3µM*,1%,?,-18,
COC(=O)CCCC1=CC2=C(c3ccccc3)C(=O)C(C)(OC(=O)C3CCCC3)C(=O)C2=CN1CC(C)C (stereo not given),-9%,-3%,?,4%,?,.,
Cc1ccc(C(=O)N/N=C/c2cc(C)n(-c3ccc(Br)cc3)c2C)cc1[N+](=O)[O-],10µM*,12%,-13%,35%,-1%,-19,Flu PR8 replic=8.3
Cc1cc(C(=O)Cn2nnc(-c3ccc(Cl)cc3)n2)c(C)n1CC1CCCO1 (stereo not given),7.9µM*,0%,8%[5.75 µM],-4%,0%,-38,
CC(C)(C)n1nnnc1C(c1ccccc1)N1CCN(C(=O)c2ccco2)CC1 (stereo not given),.,.,.,5%,.,.,
O=C(CCCCC(=O)NCCCc1ccccc1)NCCCc1ccccc1,0%,-16%,?,-2%,-6%,.,
Cc1ccc(NC(=O)CC2SC(=O)NC2=O)cc1 (stereo not given),6.3µM*,-36%,1%,106%,-4%,-6,
CCOCCCNC(=O)C(NC(=O)CC1NC(=O)NC1=O)c1ccc(Cl)cc1 (stereo not given),0.89µM*,0%,38%,-19%,2%,-17,
Cc1ccc(NC(=O)c2cc3c(s2)CCCC3)cc1,.,-2%,196%,-21%,207%,.,
O=C(NCc1ccc(C(F)(F)F)cc1)C12CN(Cc3ccccc3)CC1C(c1cccc([N+](=O)[O-])c1)=NO2 (stereo not given),13µM*,4%,9.3µM*,-28%,9.3µM*,8,
SMILES,NS1 function inh,Sm TGR inh,Pf growth 96h,AMA1 RON2 block,Pf growth 48h,Flu NS1 inh,others
COc1ccc(-n2nnc(-c3nsc(NC(=O)c4cccc(C)c4)n3)c2C)cc1OC,.,4%,.,.,.,.,
Cc1c(C(=O)NCCc2ccc(Cl)cc2)cccc1-n1cnc2cccnc21,.,5%,.,.,.,.,
Cn1c(=O)c2c(n(Cc3ccccc3)c1=O)NC(=O)C2CC(=O)NCc1cccc(Cl)c1 (stereo not given),14µM*,6%,?,-10%,?,3,
O=C(C1CCCN1S(=O)(=O)c1cccc2nsnc12)N1CCCCC1 (stereo not given),-2%,12%,22%,25%,14%,.,
COc1ccccc1-n1c(SCC(=O)NCc2ccc3c(c2)OCO3)nc2cc([N+](=O)[O-])ccc21,13µM*,-2%,?,?,?,1,
CCOC(=O)C1(CC2CCCCO2)CCN(C(=O)Nc2ccccc2)CC1 (stereo not given),5%,5%,-3%,-10%,?,.,
Cc1cccc(C(=O)NN2C(=O)C3C(c4ccccc4)C=CC(c4ccccc4)C3C2=O)c1 (stereo not given),3.2µM*,-7%,38%,-5%,18%,-1,
COc1ccc(-n2cc(CNCCc3nc(C)cc(C)n3)c(-c3ccccc3Cl)n2)cc1,0%,?,?,-26%,12µM*,.,
Cc1nnsc1C(=O)N1CCCC(C)(C(=O)NS(=O)(=O)C2CC2)C1 (stereo not given),.,.,.,-18%,.,.,
COc1ccc(CNC(=O)Cn2ncn3cccc3c2=O)cc1,.,-5%,335%,.,252%,.,
CCOC(=O)c1ccc(-n2c(O)c(/C=N/NC(=O)C3COc4ccccc4O3)c3ccccc3c2=O)cc1 (stereo not given),8.9µM*,-1%,-19%,86%,10%,-3,

# From PubChem BioAssay
